# Laboratory results as given in PubChem BioAssay (NCATS).
# “And” between values parts separate entries of the source, which are not always exact repeats. Equal entries are not always repeated. Records with an inconclusive call do not appear. Unmarked numbers belong to inactive results. The source made the active and inactive calls. Calls come from the whole dose curve; as a rule, active = well fitted inhibition curve with a large enough effect; inconclusive = small, poorly fitted or top-dose-only effect; inactive = flat fitted curve, though single readings scatter.
# How the values were obtained:
# Experiment in all cases: Cytotoxic Profiling of Annotated Libraries Using Quantitative High-Throughput Screening (AID 1296008); note: nearly all actives have a fitted effect of over 60% in size
# Conditions in all cases: Five cell lines viability, CellTiter-Glo ATP luminescence, 48-72 h; max response: active compounds read low
# [1] = system: CRL-7250
# Method in brief: (§1)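 Cytotoxicity was measured as CellTiter-Glo ATP luminescence, read after 10 min at room temperature. Compound treatment of the cells lasted 48 or 72 hr at 37 degrees Celsius in a qHTS format.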
# [2] = system: HEK293
# Method in brief: as §1
# [3] = system: HaCat
# Method in brief: as §1
# % is set by controls: 0 for no effect and ±100 for the full control effect; potency is the fitted concentration of half-maximal effect.
compound,measurement,setting,value
COc1cc(C[C@@H](CO)[C@H](CO)Cc2ccc(O)c(OC)c2)ccc1O,max response,[1],-0.633%
same,max response,[2],-2.88%
same,outcome,[3],inactive
COc1cc(C(=O)NC2CCN(C)CC2)ccc1Nc1ncc2c(n1)N(C1CCCC1)CCC(=O)N2C(C)C,max response,[1],-17.1%
same,Potency,[2],8330 nM (active)
same,max response,[3],-42.1%
O=C(O)C[C@H](O)C[C@H](O)C=Cc1c(C2CC2)nc2ccccc2c1-c1ccc(F)cc1,Potency,[1],662 nM (active)
same,Potency,[2],9350 nM (active)
same,Potency,[3],4690 nM (active)
O=C(O)[C@H](CC(=O)N1C[C@@H]2CCCC[C@H]2C1)Cc1ccccc1,outcome,[1],inactive
same,max response,[2],-4.31%
same,outcome,[3],inactive
CC[C@H]1OC(=O)[C@H](C)[C@@H](O[C@H]2C[C@@](C)(OC)[C@@H](O)[C@H](C)O2)[C@H](C)[C@@H](O[C@@H]2O[C@H](C)C[C@H](N(C)C)[C@@H]2O)[C@](C)(OC)C[C@@H](C)C(=O)[C@H](C)[C@@H](O)[C@]1(C)O,max response,[1],4.09%
same,max response,[2],-15.9%
same,max response,[3],3.25%
Oc1cc2c(cc1O)C1c3ccc(O)c(O)c3OCC1(O)C2 (centres undefined),max response,[1],1.81%
same,max response,[2],1.47%
same,outcome,[3],inactive
COc1cccc2c1C(=O)c1c(O)c3c(c(O)c1C2=O)C[C@@](O)(C(C)=O)C[C@H]3O[C@H]1C[C@H](N)[C@H](O)[C@H](C)O1,Potency,[1],132 nM (active)
same,Potency,[2],66.2 nM (active)
same,Potency,[3],418 nM (active)
O=C(O)C=Cc1ccc(Cn2ccnc2)cc1,max response,[1],3.43%
same,max response,[2],-2.77%
same,max response,[3],-0.523%
CC(Cc1ccc(O)c(O)c1)(NN)C(=O)O (centres undefined),outcome,[1],inactive
same,max response,[2],-17.2%
same,max response,[3],-11%
O=C1c2c(O)cccc2[C@@H]([C@@H]2O[C@H](CO)[C@@H](O)[C@H](O)[C@H]2O)c2cc(CO)cc(O)c21,max response,[1],-3.91%
same,outcome,[2],inactive
same,max response,[3],-8.19%
CS[C@H]1SC[C@@H]2C(=O)N(C)[C@H](C(C)C)C(=O)OC[C@H](NC(=O)c3cnc4ccccc4n3)C(=O)N[C@H](C)C(=O)N(C)[C@@H]1C(=O)N(C)[C@H](C(C)C)C(=O)OC[C@H](NC(=O)c1cnc3ccccc3n1)C(=O)N[C@H](C)C(=O)N2C,Potency,[1],7.4 nM (active)
same,Potency,[2],5.3 nM (active)
same,Potency,[3],11.8 nM (active)
Cc1coc2c1C(=O)C(=O)c1c-2ccc2c(C)cccc12,max response,[1],-23.2%
same,max response,[2],-8.46%
same,outcome,[3],inactive
c1cncc(CN2CCC(n3ncc4c(N5CCOCC5)nc(-c5ccc6[nH]ccc6c5)nc43)CC2)c1,Potency,[1],4.18 µM (active) and 7.31 µM (active)
same,Potency,[2],5800 nM (active)
same,Potency,[3],14.8 µM (active) and 18.4 µM (active)
COc1ccnc2[nH]cc(C(=O)C(=O)N3CCN(C(=O)c4ccccc4)C[C@@H]3C)c12,max response,[1],-9.05%
same,max response,[2],-2.26%
same,max response,[3],-2.32%
CC(C)(C)[C@H](NC(=O)c1ccc(N)c(Cl)c1)C(=O)N1CCC[C@@H]1C(=O)N[C@H](C#N)CC(=O)O,outcome,[1],inactive
same,max response,[2],-9.49%
same,outcome,[3],inactive
OC[C@H]1OC(O)C[C@@H](O)[C@H]1O (some centres undefined),outcome,[1],inactive
same,outcome,[2],inactive
same,outcome,[3],inactive
COc1cc([C@@H]2c3cc4c(cc3[C@H](O)[C@H]3COC(=O)[C@@H]23)OCO4)cc(OC)c1OC,Potency,[1],296 nM (active)
same,Potency,[2],132 nM (active)
same,max response,[3],4.88%
COc1cc2c(Nc3ccc(Cl)c(Cl)c3F)ncnc2cc1OCC1C[C@@H]2CN(C)C[C@H]2C1,Potency,[1],9350 nM (active)
same,Potency,[2],4690 nM (active)
same,max response,[3],-106%
COC(=O)[C@H](CCCN=C(N)N)NS(=O)(=O)c1ccc(C)cc1,outcome,[1],inactive
same,outcome,[2],inactive
same,max response,[3],0.0008%
CCC(C=C[C@@H]1OC(=O)C=C[C@H]1C)=C[C@H](C)CC=CC(C)=C[C@@H](C)C(=O)[C@@H](C)[C@H](O)[C@@H](C)CC(C)=CC(=O)O,Potency,[1],55.3 nM (active)
same,Potency,[2],17.5 nM (active)
same,Potency,[3],110 nM (active)
Cc1cc(O)c2c(c1)C(=O)c1cccc(O)c1C2=O,outcome,[1],inactive
same,outcome,[2],inactive
same,max response,[3],-2.05%
COc1cc(N2CCC(C(N)=O)CC2)ccc1Nc1nc(N)c(Cl)c(Nc2ccccc2S(=O)(=O)C(C)C)n1,outcome,[1],inactive
same,Potency,[2],1480 nM (active)
same,max response,[3],-18.3%
Cc1cnc(Nc2ccc(CN3CCOCC3)cc2)nc1Nc1cccc(S(=O)(=O)NC(C)(C)C)c1,Potency,[1],3.32 µM (active) and 4.61 µM (active)
same,Potency,[2],3660 nM (active)
same,Potency,[3],2.64 µM (active) and 2.31 µM (active)
